As a reminder, the AC50 is the concentration at which the activity in the assay is half-maximal.

Where “and” joins values, the source holds several entries; their conditions need not be identical. Identical values can stand only once. Inconclusive results are not listed. Calls of active or inactive are those of the source. How the source made its calls: active means hit-call score of the fitted dose curve at least 0.9, where 1 is the maximum; inconclusive means response in the unintended direction; inactive means score below 0.9.

From PubChem BioAssay (EPA / NIEHS) come the findings set out here.

Experiment [1] is described as follows: TOX21_p53_BLA_p2_viability: Viability Assessment in the Tox21 HCT-116 p53 Agonism Beta-lactamase Assay, Phase 2 (AID 2283591).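 Further: compound exposure lasted 16 h at 37 °C; actives lower the ATP signal meaning cytotoxicity.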 The procedure, abridged: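 HCT116 p53-bla cells, 4000/well, dosed after 5 h plating (217-fold dilution of DMSO stocks) and incubated 16 h at 37C. Viability taken as cellular ATP by CellTiter-Glo luminescence after 30 min RT; signal loss marks cytotoxicity.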

The target of experiment [2] is Cellular tumor antigen p53 (Homo sapiens) (UniProt P04637). Briefly: TOX21_p53_BLA_p2_ratio: Tox21 HCT-116 p53 Agonism Beta-lactamase Assay, Ratio, Phase 2 (AID 2283592). In short, it runs like this:
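Plated HCT116 p53-bla cells (4000/well) received compound after 5 h, then 16 h at 37C/5% CO2. CCF4-AM added, 2 h RT. Ratio of 460 to 530 nm emission taken as the p53 reporter signal.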

Experiment [3] can be described thus: TOX21_p53_BLA_p3_viability: Viability Assessment in the Tox21 HCT-116 p53 Agonism Beta-lactamase Assay, Phase 3 (AID 2283593).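 Further: cells exposed to compound for 16 h before reading.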 The procedure, abridged:
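HCT116 cells, 4000/well, dosed 5 h after plating by pin transfer (217-fold dilution from DMSO stock) and incubated 16 h at 37C, 5% CO2. Viability read as ATP luminescence with CellTiter-Glo after 30 min at room temperature.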

For experiment [4], the target named is Cellular tumor antigen p53 (Homo sapiens) (UniProt P04637). As to the kind of experiment: TOX21_p53_BLA_p3_ratio: Tox21 HCT-116 p53 Agonism Beta-lactamase Assay, Ratio, Phase 3 (AID 2283596). The procedure, abridged:
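Cells were seeded at 4000/well, rested 5 h at 37C, then dosed with DMSO compound solutions (217-fold dilution) for 16 h. CCF4-AM substrate was loaded for 2 h at room temperature, and the 460/530 nm emission ratio was fitted for gain of signal versus DMSO.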

Experiment [5] in a line: TOX21_p53_BLA_p4_viability: Viability Assessment in the Tox21 HCT-116 p53 Agonism Beta-lactamase Assay, Phase 4 (AID 2283597).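 Further: hits lower the luminescence signal meaning cytotoxicity.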 In short, it runs like this:
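Readout: ATP luminescence (CellTiter-Glo), measured 30 min after reagent addition at RT. The reagent followed a 2 h CCF4-AM incubation, and the cells had been exposed to compound for 16 h at 37C.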

Experiment [6] has as its target Cellular tumor antigen p53 (Homo sapiens) (UniProt P04637). As to the kind of experiment: TOX21_p53_BLA_p5_ratio: Tox21 HCT-116 p53 Agonism Beta-lactamase Assay, Ratio, Phase 5 (AID 2283599). In short, it runs like this:
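HCT-116 p53-bla cells (4000/well) plated 5 h, dosed with compound (217-fold DMSO dilution) for 16 h at 37 C; CCF4-AM substrate 2 h at room temperature. Activity is the 460/530 nm emission ratio (405 nm excitation), fitted in gain-of-signal direction versus DMSO.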

Experiment [7] can be described thus: TOX21_p53_BLA_p5_viability: Viability Assessment in the Tox21 HCT-116 p53 Agonism Beta-lactamase Assay, Phase 5 (AID 2283600). The procedure, abridged: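 Workflow: seed 4000 cells per well, wait 5 h, add compounds (DMSO, 217-fold dilution), incubate 16 h, load CCF4-AM 2 h, add CellTiter-Glo, read luminescence after 30 min.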
Experiment [8] concerns the target Cellular tumor antigen p53 (Homo sapiens) (UniProt P04637). As to the kind of experiment: TOX21_p53_BLA_p4_ratio: Tox21 HCT-116 p53 Agonism Beta-lactamase Assay, Ratio, Phase 4 (AID 2283601). In short, it runs like this:
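HCT-116 p53 beta-lactamase reporter cells (4000/well) preincubated 5 h, then compound (217-fold dilution of DMSO stock) for 16 h at 37C. CCF4-AM substrate added 2 h at room temperature; 460/530 nm emission ratio fitted upward versus DMSO.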

Sequence of Cellular tumor antigen p53 (Homo sapiens) (P04637 whole entry, looked up): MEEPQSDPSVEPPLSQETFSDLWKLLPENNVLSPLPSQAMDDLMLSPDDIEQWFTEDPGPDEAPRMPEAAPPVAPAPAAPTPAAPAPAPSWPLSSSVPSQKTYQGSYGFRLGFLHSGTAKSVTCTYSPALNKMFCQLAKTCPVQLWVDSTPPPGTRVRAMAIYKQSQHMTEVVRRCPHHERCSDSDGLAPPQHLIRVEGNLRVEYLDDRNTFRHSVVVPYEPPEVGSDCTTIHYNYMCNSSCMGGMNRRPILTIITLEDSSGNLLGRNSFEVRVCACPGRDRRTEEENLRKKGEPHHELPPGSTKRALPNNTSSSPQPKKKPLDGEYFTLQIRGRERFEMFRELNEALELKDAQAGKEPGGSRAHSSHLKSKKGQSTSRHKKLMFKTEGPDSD

Turning to `CC(C)(C)NCC(O)CSc1nc(-c2ccc(C(N)=O)s2)cs1` (stereo not given), the outcome in experiment [1], in experiment [2], in experiment [3], in experiment [4], in experiment [5] and in experiment [6] was inactive. Further, the compound was classed as inactive in experiment [7] and in experiment [8].

For the compound `CC[C@H]1CN2CCc3cc(OC)c(OC)cc3[C@@H]2C[C@@H]1C[C@H]1NCCc2cc(OC)c(OC)cc21`, the compound was classed as inactive in experiment [1], in experiment [2], in experiment [3], in experiment [4], in experiment [5] and in experiment [6]. For the same compound, the result in experiment [7] and in experiment [8] was inactive.

As to `CCCCCCCC(=O)CC[C@@H]1[C@@H](C/C=C\CCCC(=O)OC(C)C)[C@@H](O)C[C@H]1O`, the AC50 is 36.2 µM (active) in experiment [1]; 43.7 µM (active) in experiment [2]; 43.7 µM (active) in experiment [3]; 23 µM (active) in experiment [5]; 43 µM (active) in experiment [6]; 41.9 µM (active) in experiment [7]. In addition, the AC50 in experiment [8] is 43.6 µM (active). Moreover, the result in experiment [4] was inactive.

Take `CCCCCCCCCCCC[n+]1ccc2ccccc2c1`: the AC50 is 33.6 µM (active) in experiment [1]; 11 µM (active) in experiment [2]; 35.9 µM (active) in experiment [3]; 15 µM (active) in experiment [4]; 23 µM (active) in experiment [5]; 28.5 µM (active) in experiment [6]. In addition, the AC50 is 33.4 µM (active) in experiment [7] and 21.8 µM (active) in experiment [8].

In the case of `Cc1cc(O)c2c(c1)O[C@@]1(C)CC[C@H]3C(C)(C)CCCC34CO[C@@H]2[C@H]41` (stereo not given in full), the AC50 is 31 µM (active) in experiment [1]; 44.2 µM (active) in experiment [2]; 34.3 µM (active) in experiment [3]; 43.7 µM (active) in experiment [4]; 29.6 µM (active) in experiment [5]; 30.6 µM (active) in experiment [6]. The AC50 in experiment [7] was 20.8 µM (active); in experiment [8], 43.4 µM (active).

On to `C=CC(OCC)OCC`, for which the compound was called inactive in experiment [1], in experiment [2], in experiment [3], in experiment [4], in experiment [5] and in experiment [6]. Moreover, the call in experiment [7] and in experiment [8] was inactive.

Turning to `O=C(Nc1ccc(Oc2ccc(Cl)cc2)c(Cl)c1)c1cc(I)cc(I)c1O`, the AC50 in experiment [1] is 4.23 µM (active); in experiment [2], 4.05 µM (active); in experiment [3], 2.64 µM (active); in experiment [4] it was 3.93 µM (active); in experiment [5] it was 2.3 µM (active); in experiment [6], 10.2 µM (active). For the same compound, in experiment [8], the concentration at half-maximal activity (AC50) is 8.12 µM (active). The outcome in experiment [7] was inactive.

For `C(=C\c1ccccc1)/CN1CCN(C(c2ccccc2)c2ccccc2)CC1`, the result in experiment [1], in experiment [2], in experiment [3], in experiment [4], in experiment [5] and in experiment [6] was inactive. The result in experiment [7] and in experiment [8] was inactive.

Regarding `O=C(CCS)OCC(COC(=O)CCS)(COC(=O)CCS)COC(=O)CCS`, the outcome in experiment [1], in experiment [2], in experiment [3], in experiment [5], in experiment [6] and in experiment [7] was inactive. The outcome in experiment [8] was inactive. The AC50 in experiment [4] is 15.7 µM (active).

Consider `c1cc(OCC2CO2)cc(OCC2CO2)c1` (stereo not given), for which the compound was called inactive in experiment [1], in experiment [5] and in experiment [7]. Besides, the AC50 in experiment [2] is 14.3 µM (active); in experiment [3] it was 70.3 µM (active); in experiment [4], 20.4 µM (active); in experiment [6], 14.3 µM (active); in experiment [8], 63.2 µM (active).

`Nc1nc(F)nc2c1ncn2[C@@H]1O[C@H](CO)[C@@H](O)[C@@H]1O`: the compound was classed as inactive in experiment [1], in experiment [3], in experiment [5] and in experiment [7]. For the same compound, the AC50 is 21.1 µM (active) and 20 µM (active) in experiment [2]; 13.2 µM (active) and 20.6 µM (active) in experiment [4]; 22.5 µM (active) and 25.2 µM (active) in experiment [6]; 22.5 µM (active) and 24 µM (active) in experiment [8].

As to `OCCN1CCN(CCCN2c3ccccc3Sc3ccc(C(F)(F)F)cc32)CC1`, the outcome in experiment [1], in experiment [2], in experiment [3], in experiment [4], in experiment [6] and in experiment [7] was inactive. Also, the values for the AC50 in experiment [5] and in experiment [8] were 33.5 µM (active) and 40.9 µM (active), respectively.

Consider `COc1cc(NC(C)CCCN)c2ncccc2c1` (stereo not given), for which the compound was called inactive in experiment [1], in experiment [2], in experiment [3], in experiment [4], in experiment [5] and in experiment [6]. Also, the compound was classed as inactive in experiment [7] and in experiment [8].

Turning to `CC1=C(/C=C/C(C)=C/C=C/C(C)=C/C=C/C=C(C)/C=C/C=C(C)/C=C/C2=C(C)C[C@@H](O)CC2(C)C)C(C)(C)C[C@H](O)C1`, the AC50 in experiment [1] was 40.1 µM (active); in experiment [2], 38.8 µM (active); in experiment [4], 33.8 µM (active); in experiment [5] it was 36.6 µM (active); in experiment [6], 38.8 µM (active); in experiment [7], 43.2 µM (active). For the same compound, in experiment [8], the AC50 was 36.4 µM (active). Besides, in experiment [3], the call was inactive.

Regarding `O=C(O)COC(=O)Cc1ccccc1Nc1c(Cl)cccc1Cl`, the call in experiment [1], in experiment [2], in experiment [3], in experiment [4], in experiment [5] and in experiment [6] was inactive. Further, the call in experiment [7] and in experiment [8] was inactive.

Turning to `Cc1cc(CC(C)CC(C)(C)C)n(O)c(=O)c1` (stereo not given) (tested in a mixture with another compound), the result in experiment [1], in experiment [2] and in experiment [4] was inactive. Further, the AC50 in experiment [3] was 43.5 µM (active); in experiment [5], 34.1 µM (active); in experiment [6], 36.1 µM (active); in experiment [7], 41.8 µM (active); in experiment [8], 33 µM (active).

For the compound `O=S(=O)(O)Oc1ccc(C(c2ccc(OS(=O)(=O)O)cc2)c2ccccn2)cc1`, the result in experiment [1], in experiment [2], in experiment [3], in experiment [4], in experiment [5] and in experiment [6] was inactive. Further, the compound was classed as inactive in experiment [7] and in experiment [8].

As to `c1ccc(C(O[C@H]2CCCN(CCc3ccc4c(c3)OCO4)C2)c2ccccc2)cc1`, the compound was called inactive in experiment [1], in experiment [2], in experiment [3], in experiment [4], in experiment [5] and in experiment [6]. Besides, the outcome in experiment [7] and in experiment [8] was inactive.

For `O=C(c1ccc(O)cc1)c1ccc(O)c(O)c1O`, the outcome in experiment [1], in experiment [2], in experiment [3], in experiment [4], in experiment [5] and in experiment [6] was inactive. For the same compound, the call in experiment [7] and in experiment [8] was inactive.

With `CC(=O)Oc1ccc(C2(c3ccc(OC(C)=O)cc3)C(=O)Nc3ccccc32)cc1`, the AC50 is 781 nM (active) and 543 nM (active) in experiment [1]; 540 nM (active) and 368 nM (active) in experiment [2]; 633 nM (active) and 692 nM (active) in experiment [3]; 641 nM (active) and 515 nM (active) in experiment [4]; 580 nM (active) and 459 nM (active) in experiment [5]; 663 nM (active) and 407 nM (active) in experiment [6]. In experiment [8], the AC50 is 555 nM (active) and 464 nM (active). In addition, in experiment [7], the outcome was inactive.
